From the supplement of paper PMC6555819

How the values were obtained:
Experiment in all cases: PBM binding z-score (relative to random genomic background probes); higher = stronger binding; sequences stand for … in GC…GCGATTGACAGCGTAGAATGAAGG
[1] = test system: RARb homodimer (NR concentration 270 nM)
Procedure, shortened: (§1)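 Antibodies against each partner of ligand-free nuclear receptor dimers (one per run) detected binding on custom Agilent 4×180K protein-binding microarrays after 1 h incubation. The double-stranded probes had 34-nt variable regions carrying direct-repeat seeds, single-nucleotide variants, half-site ablations and random human genomic background sequences. Binding z-scores, from regression-normalized fluorescence, use the random background probes as reference.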

[2] = test system: RARg:RXRa (NR concentration 270 nM, RXRa partner concentration 90 nM)
Procedure, shortened: as §1

[3] = test system: RARg homodimer (NR concentration 270 nM)
Procedure, shortened: as §1

[4] = test system: RXRa DBDmut IVT, anti-RXR (DBD mutation: RXRa K156A/R161A, NR concentration 90 nM)
Procedure, shortened: as §1

[5] = test system: RXRa homodimer (NR concentration 180 nM)
Procedure, shortened: as §1

[6] = test system: THRa:RXRa (NR concentration 90 nM, RXRa partner concentration 90 nM)
Procedure, shortened: as §1

[7] = test system: THRa homodimer (NR concentration 90 nM)
Procedure, shortened: as §1

[8] = test system: VDR homodimer (NR concentration 270 nM)
Procedure, shortened: as §1

Row | Sequence | PBM binding z-score [1] | PBM binding z-score [2] | PBM binding z-score [3] | PBM binding z-score [4] | PBM binding z-score [5] | PBM binding z-score [6] | PBM binding z-score [7] | PBM binding z-score [8]
1 | GCTTGTAGATCAAGGTCAAGAAAGACTAAGCTAA | 3.18 | 3.61 | 3.42 | 1.03 | 3.6 | 3.36 | 1.74 | 1.37
2 | CGTCCAAGGTCAAAGGTCCGTGAAGAGATGACGG | 3.99 | 6.31 | 6.35 | 3.54 | 6.84 | 3.99 | 2.24 | 2.87
3 | CGAACTAGGTCATTGACATGACAGTGAATAGTAA | 2.55 | 3.68 | 4.2 | 2.17 | 2.84 | 2.68 | 0.792 | 1.36
4 | GCTTGTAGATCACGGTTAAGAAAGACTAAGCTAA | -0.369 | -0.304 | -0.36 | 0.053 | -0.526 | -0.523 | -1.01 | -0.582
5 | ATATGTAGGTTAAGGGTCATTCGGGTTGGTTCGC | 3.7 | 4.87 | 3.3 | 2.32 | 6.11 | 3.39 | 1.95 | 5.4
6 | ATACCAAGGTGATCGTGCGGTCGTTGATACTAAC | 0.887 | 0.886 | 0.233 | -0.0167 | 0.159 | 1.23 | 0.424 | 0.302
7 | GCAGACAGGTGGAACGCAGGTAACTCAGGGTGGC | -0.721 | -0.378 | -0.569 | -0.849 | -0.144 | 0.751 | -0.601 | -0.591
8 | GCTATTAGTTTAAAGGGCAACCGAATGATTCTCG | 2.38 | 1.36 | 1.44 | 1.56 | 1.05 | 0.923 | 0.375 | 0.916
9 | TCTAGTTGGTCACTGAGGTCACACACGACGGGTA | 4.59 | 4.76 | 4.83 | 1.56 | 5.14 | 4.47 | 5.09 | 4.16
10 | TGTTGTAGATCAAAGGTTAAGAAAGCCGAAGCCT | 1.46 | 2.08 | 1.36 | -0.391 | 2.85 | 1.34 | -0.597 | -0.249
11 | CGTCCAAGGTCAAATGTCAGTGAAGAGATGACGG | 4.41 | 6.58 | 7.15 | 3.82 | 6.77 | 4 | 2.21 | 2.75
12 | ACTAGTTGGTCAGGTGAGGTCACACACAATTCGG | 4.31 | 4.16 | 4.17 | 1.23 | 4.21 | 4.85 | 5.01 | 4.61
13 | TGTCAAAGTTCAAACGTAACGTAAGTATCCACAC | 3.89 | 5.71 | 6.15 | 4.86 | 5.15 | 2.12 | -0.319 | 4.63
14 | CGTTACGGGTCAAGGTTATAGCACGGGTGGTACG | 3.67 | 4.89 | 4.88 | 0.953 | 5.7 | 3.24 | 0.918 | 1.42
15 | GTACAAAGGTGAATAGGTCGTTGATGAGTAGGCG | 3.11 | 4.37 | 2.79 | 0.47 | 3.43 | 1.72 | -0.0459 | 0.65
16 | TATCGGAGGACACGAAAGGTCAGAGCTCGACATC | 5.03 | 4.79 | 5.31 | 0.361 | 4.07 | 3.95 | 1.59 | 1.67
17 | TCTTGTAGATCAATAGAGGTTACGAAAGTGCGCT | 1.7 | 1.05 | 0.657 | 0.65 | 1.54 | 2.75 | 0.12 | 0.507
18 | CCTTACGGGTCACTCCAAGTTATAGCATCGGAGT | 2.81 | 4.31 | 4.69 | 1.81 | 4.11 | 2.51 | 0.165 | 1.05
19 | ATCGAACGGTCGAAGGTGAGTATACCCACCCGAA | 0.62 | 0.884 | 0.957 | -1.05 | 0.717 | -0.016 | -0.481 | -0.147

Row | Sequence | PBM binding z-score [1] | PBM binding z-score [2] | PBM binding z-score [3] | PBM binding z-score [4] | PBM binding z-score [5] | PBM binding z-score [6] | PBM binding z-score [7] | PBM binding z-score [8]
20 | ATCGAAAGGTCGTGAGGTGAGAATACAGAAAGGC | 3.14 | 4.62 | 3.89 | 1.28 | 5.3 | 3.49 | 1.44 | 0.87
21 | TCAGACAGGCGAAGGTAACTCAGGTACGCAGTCG | -0.405 | -0.089 | -0.377 | 0.863 | 0.579 | 0.951 | -0.297 | -0.35
22 | CAAACTATGTCACCGGAAGGTCAAAGTCCGCATG | 4.63 | 5.37 | 4.06 | 1.32 | 4.15 | 3.11 | 1.99 | 2.33
23 | GCTTGTAGTTCAAGGTTAAGAAAGACTAAGCTAA | 1.6 | 2.24 | 2.5 | 1.91 | 2.17 | 2.09 | 0.091 | 0.851
24 | TCTATTAGTTGATTAGGGCCACCGAAACAGCGGA | 0.67 | 0.31 | 0.582 | 1.19 | 0.411 | 1.09 | 0.613 | 0.435
25 | CGTACAAGGTCAAGGTCAGTGAAAGAGACTCGAA | 5.35 | 6.85 | 7.48 | 3.82 | 6.83 | 4.45 | 3.84 | 3.49
26 | ACTAGCAGGCCAAGTTTGGGTCACTCAAACAAAG | 2.42 | 2.46 | 1.72 | -0.26 | 0.865 | 2.54 | 0.952 | 0.495
27 | ATACCAAGGTGATCGTGAGGACGTTGATACTAAC | 0.51 | 0.635 | 0.393 | -0.27 | 0.264 | 2.96 | 1.97 | 0.714
28 | CGTCCAAGGTCATAGGAGGTGAGTGAAGACAGAT | 4.33 | 5.74 | 5.64 | 3.53 | 5.36 | 5.3 | 2.93 | 2.82
29 | CGAACGAGGGCATGAGTTGATATCAAATGCCGAT | 0.794 | 1.37 | 1.81 | 2.39 | 0.883 | 1.14 | -0.157 | 2.28
30 | ATCTCTAGGTAACGAAGTTCAGTGAATGCCGAAC | 1.38 | 0.591 | 0.883 | 0.137 | 0.413 | 0.946 | 0.14 | 1.27
31 | CCTAGCAGGCCAATATGGGTCACTCAAGGCTTGA | 2.09 | 1.38 | 1.31 | -0.181 | 1.36 | 2.5 | -0.509 | -0.211
32 | CCTATTAGTTGACCATGAGGGCAACCGAAGCTCG | 2.22 | 1.32 | 1.16 | 0.831 | 0.812 | 2.11 | 1.79 | 1.43
33 | ATCTCTAGGTAACCAAGTTCACTGAATGCCGAAC | 2.26 | 1.55 | 1.41 | 1.74 | 1.36 | 2.34 | 1.27 | 3.34
34 | TGAATGAGGCTAAAGATCAGGGAACGTGGCGTCG | -0.821 | -0.0145 | 0.0972 | -0.642 | 0.184 | 0.0902 | -1.04 | -0.642
35 | TCATATAGGTAAATGCTAGGTGCAAGTCCGATCT | -0.219 | 0.325 | 0.13 | 1.51 | 0.838 | 0.121 | 0.135 | 0.597
36 | ACTAGCAGGCCAGGGGTCACTCAAGATTAGTCCG | 4.12 | 5.09 | 4.23 | 1.31 | 6.16 | 3.5 | 1.05 | 2.8
37 | CCGACCGGGGCATAAGGTTACCATAAGCCAGCCC | 2 | 2.18 | 1.62 | -0.289 | 1.68 | 2.57 | 1.66 | 0.0101
38 | TCATATAGGTTAATGCTAGGTGAAAGTCCGATCT | 1.41 | 1.98 | 1.16 | 1.64 | 1.48 | 2.53 | 1.08 | 0.748

Row | Sequence | PBM binding z-score [1] | PBM binding z-score [2] | PBM binding z-score [3] | PBM binding z-score [4] | PBM binding z-score [5] | PBM binding z-score [6] | PBM binding z-score [7] | PBM binding z-score [8]
39 | TCGAGTAGCTTAGGGGCATTCAGAATGGCGTCGA | 0.0653 | -0.284 | -0.446 | 0.27 | 0.216 | 0.657 | -0.487 | 0.282
40 | ACAGACAGGTGATGAAGGTAAGTCAGGCTATCAT | 0.406 | 0.153 | 0.428 | -0.263 | 0.248 | 0.617 | -0.25 | -0.186
41 | CCGAATGGGGCAAGGTTACCATAACGCACAGCCA | 1.24 | 1.05 | 1.37 | 0.000118 | 1.39 | 1.26 | 0.404 | 0.214
42 | TCTTGTAGGTCAACAGGAGGTTAAGAAAGATCGA | 3.98 | 6.27 | 5.18 | 1.42 | 4.53 | 3.41 | 0.603 | 0.658
43 | ATCGAGAGGTCGACGAGGTGAGTATACACCGTTT | 1.94 | 3.1 | 2.85 | 1.07 | 3.46 | 3.58 | 0.777 | 1.52
44 | AGTCAAAGTTCACTAGGTAACTTAAGATTCAGCT | 3.53 | 4.86 | 5.58 | 4.13 | 3.94 | 2.03 | 0.269 | 3.85
45 | ATATGTAGGTTTGCTGGGGTCATTCAGACTAGGC | 3.3 | 3.6 | 2.31 | 2.62 | 4.91 | 4.29 | 3.2 | 5.58
46 | ATAAGTAGGTTAGCTGGGGTCATTCAGACTAGGC | 3.84 | 4.16 | 2.94 | 1.95 | 5.34 | 5.32 | 3.54 | 4.63
47 | ACTAGCAGGCCAAGTTTGGCTCACTCAAACAAAG | -0.243 | -0.36 | -0.0918 | -0.118 | -0.415 | -0.267 | -0.863 | -0.448
48 | CCGACTGGGGCAAAGGTTAACATACTCAGTACGA | 2.4 | 4.1 | 2.03 | 0.365 | 3.89 | 2.19 | -0.145 | 0.335
49 | TCTGCTAGGGCAACGATGGTCAGCTAATCTGCTA | 0.762 | 0.579 | 0.934 | -0.149 | -0.0028 | 0.381 | -0.978 | -0.735
50 | CAAACTAGGTCAAGAGGTCAAAGTGCGCTTCCCG | 5.69 | 8.27 | 7.86 | 3.2 | 8.67 | 4.46 | 2.56 | 4.83
51 | CCTTACGGGTCAAGGTTAGAGCACGGGTGGTACG | 3.19 | 4.77 | 4.65 | -0.0809 | 4.97 | 2.94 | 0.656 | 1.05
52 | AGAACGAGAGCAATGAGTTGATAGCACGGGTGGC | -0.971 | -0.154 | -0.0386 | -0.0984 | 0.0785 | -0.86 | -1.05 | 0.253
53 | CCGAGTAGGTTATCGGGCATTCAGGCAACGGTGA | 0.614 | 0.431 | 0.479 | -0.164 | 0.45 | 0.172 | -0.196 | -0.435
54 | AGAATGAGGTTATACGTAGATCAGGAAAGAAAGT | 0.817 | 1.68 | 1.3 | 1.77 | 2.25 | 2.15 | 0.219 | 0.894
55 | ATCTCTAGGCAAGACTCAGTTCAGTGAAGAACGC | 0.298 | -0.279 | 0.0763 | 0.109 | -0.365 | 0.205 | 0.122 | 1.01
56 | CCTTACGGGTCACTCCAGGTTAAAGCATCGGAGT | 3.23 | 4.68 | 4.54 | 1.13 | 4.65 | 5.26 | 0.483 | 1.41
